# Results reported in PubChem BioAssay (NCI).
# About 83,000 compounds went through this panel and 20% of them were active in at least one assay; those are over-represented in the sample as a whole.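 Values shown are percent growth following 48 h exposure of cells in 96-well plates to a single concentration of compound; below 10 was considered active.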 Unmarked numbers belong to inactive results. Active and inactive are the calls of the source.
# Key:
# Assay in all cases: NCI-60 one-dose screen, 48 h (100 = growth as untreated, 0 = no growth, -100 = all killed)
# Details in all cases: 10 µM unless noted
# [1] = tested on: SK-MEL-2 melanoma
# [2] = tested on: EKVX NSCLC
# [3] = tested on: SN12C renal
# [4] = tested on: UO-31 renal
# [5] = tested on: TK-10 renal
# [6] = tested on: ACHN renal
# [7] = tested on: CAKI-1 renal
# [8] = tested on: A498 renal
# [9] = tested on: CCRF-CEM leukemia
# [10] = tested on: MOLT-4 leukemia
# [11] = tested on: RPMI-8226 leukemia
# [12] = tested on: OVCAR-8 ovarian
# [13] = tested on: OVCAR-5 ovarian
# [14] = tested on: OVCAR-4 ovarian
# [15] = tested on: SK-OV-3 ovarian
# [16] = tested on: IGROV1 ovarian
# [17] = tested on: OVCAR-3 ovarian
# [18] = tested on: HS 578T breast
# [19] = tested on: NCI/ADR-RES ovarian
Structure (SMILES),growth [1],growth [2],growth [3],growth [4],growth [5],growth [6],growth [7],growth [8],growth [9],growth [10],growth [11],growth [12],growth [13],growth [14],growth [15],growth [16],growth [17],growth [18],growth [19]
S=C(c1ccc2c(c1)OCO2)N1CCN(c2ccccc2Cl)CC1,97.3%,124%,110%,79.4%,105%,99%,83.8%,97%,96.1%,95.8%,85.9%,102%,97.6%,98.7%,102%,101%,112%,107%,99.7%
COc1ccc(C2c3ccc4ccccc4c3Oc3nc(C)[nH]c(=O)c32)cc1 (centres undefined),112%,103%,99.4%,-97.5% (active),116%,92.3%,73.9%,92.5%,106%,115%,102%,101%,114%,113%,100%,95.8%,108%,96.3%,93.9%
O=C(N/N=C/C=C/c1ccc([N+](=O)[O-])o1)c1cc2ccccc2cc1O,-44.6% (active),-15.9% (active),-10.7% (active),-71.9% (active),2.31% (active),-3% (active),12.7%,-82.4% (active),5.15% (active),4.89% (active),-11.2% (active),0.564% (active),-1.58% (active),-100% (active),-13.5% (active),-62.6% (active),-54.8% (active),-4.48% (active),0.815% (active)
CCN1C(=O)N(CC)C2Nn3c(s/c(=C4\C(=O)N(C)c5ccccc54)c3=O)=NC21 (centres undefined),48.2%,71.2%,43.4%,48.6%,8.83% (active),46.9%,36%,-2.65% (active),35.8%,60.5%,48.2%,38%,53.8%,59.6%,63.4%,43.3%,8.52% (active),38.3%,6.8% (active)
O=C1Nc2ccccc2/C1=C/c1cn(C(=O)c2ccc(Cl)cc2)c2ccccc12,120%,59%,95.4%,74.7%,130%,103%,59.1%,116%,104%,109%,74.5%,95.1%,110%,78.3%,104%,72.7%,98.7%,106%,104%
CSc1n(Cc2ccc3ccccc3c2)c(C)c[n+]1Cc1ccc2ccccc2c1,-25.7% (active),24.9%,-2.22% (active),72.4%,-9.72% (active),48%,-22.8% (active),-32.3% (active),1.28% (active),2.39% (active),-38.3% (active),-3.48% (active),6.94% (active),-7.94% (active),5.34% (active),-55.6% (active),-41.9% (active),-23.3% (active),78.4%
O=c1[nH][n+](-c2ccc(Cl)cc2)no1,75.4%,60.6%,73.5%,27%,70.8%,40.7%,18.5%,82.6%,55.3%,44.4%,79.2%,69.9%,77%,83.5%,86.8%,70.5%,86.8%,98.5%,79.9%
COc1ccc(CNC(=O)C(O)C(Cc2ccccc2)NC(=O)c2[nH]c3ccccc3c(=O)c2C)cc1OC (centres undefined),99.5%,99%,103%,98.7%,93.6%,108%,99.6%,113%,108%,99.8%,111%,103%,98.1%,111%,103%,112%,111%,97.4%,107%
Cc1ccc(S(=O)(=O)N/N=C\c2cc(Cl)ccc2O)cc1,99.7%,113%,101%,83.7%,88.4%,75.4%,73.9%,86.7%,74%,98.1%,82.3%,91.2%,82%,102%,63.3%,51%,115%,91.3%,71%
CCOC(=O)c1c(/C=C/C(=O)O)nc2ccccc2c1/C=C/c1ccccc1,47.4%,61.6%,27.1%,42.5%,65.5%,43.2%,62.3%,8.83% (active),17.1%,25.5%,10.9%,31.2%,57.4%,60.5%,93.6%,52.1%,13.3%,18.7%,32.7%
CCOC(=O)c1c(-c2ccc(Cl)cc2)c(C#N)c(=O)n(-c2ccccc2CC)c1N,114%,90.6%,92.1%,71.6%,117%,89.5%,105%,97.5%,17.7%,70.3%,69.3%,87.1%,92.6%,98.1%,102%,99.8%,87.8%,102%,91.9%
CCCCCCN(CCCCCC)c1ccc(/C=C2/SC(=O)N(c3nc(N4CCCC4)nc(N4CCCC4)n3)C2=O)c(C)c1,53.9%,87.2%,59.9%,52.9%,85.8%,68.5%,82.5%,60.9%,54.1%,38.1%,42%,66.1%,104%,51.9%,91.3%,77.3%,63.2%,78.4%,71.3%
CCN(CC)c1ccc2nc3c4ccccc4c(=NC(=O)c4ccccc4-c4c5ccc(N(CC)CC)cc5[o+]c5cc(N(CC)CC)ccc45)cc-3oc2c1,41.7%,54.6%,64%,32.6%,74.6%,73.6%,55.2%,86.9%,24.4%,-23.9% (active),1.89% (active),43.8%,73%,-47.4% (active),78.9%,-66.6% (active),-50.1% (active),63.3%,51.5%
COc1cccc(-c2nc3sccn3c2/C=C/C(=O)c2ccc(C(F)(F)F)cc2)c1,79.1%,94.2%,76.7%,56.3%,89.7%,94.7%,84.7%,52.7%,66.8%,48.5%,46.5%,81.1%,92.5%,92.9%,77.3%,92.8%,78.9%,80%,89.8%
Cn1c(=O)c2[nH]c(NN)nc2n(C)c1=O,105%,120%,108%,90.8%,107%,105%,96%,109%,92.4%,96.1%,96%,129%,115%,116%,114%,116%,118%,122%,113%
OC(COc1ccccc1Cl)COc1ccccc1Cl,107%,106%,97%,82.1%,102%,97.3%,106%,85.2%,-46.3% (active),92.3%,81.5%,109%,81.9%,105%,107%,96.7%,118%,102%,95.9%
